From PubChem BioAssay AID1025 (Sanford-Burnham Center for Chemical Genomics, 2008)
Out of some 96,000 compounds screened, fewer than 10 were called active.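 Rule for the calls: active = activation factor of at least 2 at 5 µM in the primary screen; inactive = the rest.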 These entries were drawn from the full list.

Target: Cytochrome P450 2C19 (Homo sapiens) (UniProt P33261)
Assay: human CYP2C19 activators, primary screen, biochemical, luminescence (AID 1025);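 note: 0 = wells with 2.5 mM tranylcypromine and 1 = vehicle-only wells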
Details: recombinant CYP2C19, luciferin-H EGE luminescence; at 5 µM; stronger effect = higher value; 0 = fully inhibited enzyme, 1 = untreated enzyme

Chain of Cytochrome P450 2C19 (Homo sapiens) (P33261 whole entry, looked up): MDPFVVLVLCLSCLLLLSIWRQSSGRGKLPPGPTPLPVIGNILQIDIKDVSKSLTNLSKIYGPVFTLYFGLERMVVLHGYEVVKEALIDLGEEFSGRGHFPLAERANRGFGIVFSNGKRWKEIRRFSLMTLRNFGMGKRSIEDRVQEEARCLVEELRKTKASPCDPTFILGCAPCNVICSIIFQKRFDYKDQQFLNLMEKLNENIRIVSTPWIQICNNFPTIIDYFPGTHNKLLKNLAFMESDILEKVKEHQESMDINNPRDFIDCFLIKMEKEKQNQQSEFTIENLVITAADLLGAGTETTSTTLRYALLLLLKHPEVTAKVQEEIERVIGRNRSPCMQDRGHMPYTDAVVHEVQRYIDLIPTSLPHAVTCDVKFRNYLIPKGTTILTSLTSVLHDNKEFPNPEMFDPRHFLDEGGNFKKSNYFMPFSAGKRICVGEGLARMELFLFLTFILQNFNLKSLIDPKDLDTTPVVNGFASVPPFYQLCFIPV

Activation factor, inactive:
CCCNC(=O)c1ccccc1NC(=O)CSCc1ccc(OC)cc1 0.5, CC(C)NC(=O)C(=O)N/N=C/c1ccco1 1.1, CC(C)CCNC(=O)CC1C(=O)N(Cc2ccccc2)C(C)c2nc3ccccc3n21 (configuration not stated) 0.1, CCCCc1nc(NCCN)c(C#N)c2c1CSC(C)(C)C2 0.7, Cc1ccc(S(=O)(=O)NCC(C)NS(C)(=O)=O)cc1 (configuration not stated) 0.8, O=C(Nc1ccc(Sc2ccc(Br)cc2)cc1)c1ccco1 0.9, CCCn1nnnc1NC(=O)COc1ccc(Cl)cc1C 0.3, Cc1ccc(N(CC(=O)Nc2cccc(N(C)S(C)(=O)=O)c2)S(C)(=O)=O)cc1 1, O=C(NCCCCCCNC(=O)NCc1ccco1)NCc1ccco1 1.1, CCCCNC(=O)CCn1c(=S)[nH]c2cc3c(cc2c1=O)OCO3 0.6, CCC(=O)OCc1c(C(F)(F)F)nn(C)c1Oc1cccc(C(F)(F)F)c1 0.4, COc1ccc(N(CC(=O)N/N=C/c2cccs2)S(=O)(=O)c2ccc(OC)c(OC)c2)cc1 0, CCc1c(C)sc(NC(=O)c2cccs2)c1C(N)=O 0.2, Cc1nnc(NCCO)c2ccccc12 0.9, COc1cc(/C=N/NC(=O)Nc2ccccc2)ccc1OCCOc1ccccc1C 1, Cc1[nH]nc(-c2ccc(OCc3cnn(-c4ccccc4)c3)cc2O)c1Oc1ccc(Cl)cc1 0.8, COc1ccc2c(c1)SC(C)CC2=O (configuration not stated) 0.2, COC(=O)Nc1ccc(S(=O)(=O)N2CCN(CCN3C(=O)C4C5C=CC(C5)C4C3=O)CC2)cc1 (configuration not stated) 0.9, Cc1ccc(O)c(CNc2nc3ccccc3n2C)c1 0.6, CSc1ccc(CCNC(=O)C2CCN(c3nnc(-n4cccc4)s3)CC2)cc1 0.7, O=C(CCc1ccc(S(=O)(=O)NC2CCCCC2)cc1)NCc1ccccc1 0.4, O=c1[nH]c2c(c(=O)n1Cc1ccccc1)CCC2 1, Cc1ccc2nc(/C(C#N)=C\c3ccc(OC(=O)c4cccs4)cc3)[nH]c2c1 0.5, O=C(/C=C/c1ccccc1)c1ccoc1 0.7, CN1C2CCC1/C(=C\c1ccccc1Cl)C(=O)/C2=C\c1ccccc1Cl 1.1, CC(N=Cc1nc(-c2ccccc2)oc1O)c1ccccc1 (configuration not stated) 0.3, O=C(NCN1CCN(CCO)CC1)c1cnccn1 1.1, CC(Oc1ccc(Cl)cc1Cl)C(=O)/C=C/N(C)C (configuration not stated) 0.4, CN(C)/C=C(\C#N)C(=O)c1cccnc1Oc1cccc(F)c1 0.6, CC1CCC(N2CC(=O)N(Cc3ccc4c(c3)OCO4)C(c3ccc(F)cc3)C2=O)CC1 (configuration not stated) 0.8, C/C(=N\NC(=O)c1ccccc1C)c1ccc(N2CCOCC2)cc1 1, C=CCOc1cccc(CNn2cn[nH]c2=S)c1 0.7, COc1cc(OC)cc(C(=O)NC(=S)N2CCN(c3ccc(C(F)(F)F)cc3[N+](=O)[O-])CC2)c1 0.8, Cc1ccc(N(Cc2ccc(C(=O)Nc3ccccc3C(=O)NCc3ccco3)cc2)S(C)(=O)=O)cc1C 0.1, Cc1cc(=O)oc2ccc(OCC(=O)O)cc12 1, NC(=O)c1c(NC(=O)CSc2nnc(-c3ccco3)n2N)sc2c1CCCC2 0.7, O=C(O)/C=C/C(=O)Nc1ccc(F)cc1F 0.9, Clc1ccc(COn2c(-c3ccc(Cl)cc3Cl)nc3ncccc32)cc1 0, CCOCCn1c(C(C)C)nc2ccccc21 0.8, O=C(CCc1ccc(S(=O)(=O)N2CCOCC2)cc1)Nc1ccc2ccccc2c1 0.4, CCC(CC)C(=O)N1CC(=O)Nc2ccc(Br)cc2C1c1ccccc1 (configuration not stated) 0.5, CC(N)C12CC3CC(CC(O)(C3)C1)C2 (configuration not stated) 0.9, COc1ccc(C(=O)CN(C(=O)c2ccc(Cl)cc2)N2C(=O)c3ccccc3C2=O)cc1 0.6, O=C(CCN1c2ccccc2Sc2ccccc21)Nc1ccccc1 0.2, CCOc1cc(CNCCN(C)C)c(Cl)cc1OCC(=O)NCCc1ccccc1 1, Cc1cc(C(=O)Nc2c(C)nn(Cc3ccccc3)c2C)on1 0.9, CC(C)CNC(=S)NNC(=O)c1ccccc1OC(F)F 0.8, Cc1ccccc1NC(=O)C(C)c1ccc(-c2ccccc2)c(F)c1 (configuration not stated) 0.9, Cc1ccc(CS(=O)(=O)CCC(=O)NC2CC2)cc1 0.9, O=C(NC1CCCCC1)C1CC(=O)N(CCc2ccccc2)C1 (configuration not stated) 1.1, Cc1ccc(C2NC(=S)NC3=C2N2CCC3CC2)cc1 (configuration not stated) 1.1, C/C(=N\NS(=O)(=O)c1ccc(Br)cc1)c1cccs1 0.3, CC1(C)CC(CC(=O)O)C(=O)O1 (configuration not stated) 1.1, CCOC(=O)c1cnc(SC)nc1Sc1ccc(Cl)cc1Cl 0.7, CS(=O)(=O)N(CC(=O)Nc1ccc(F)cc1F)c1cccc([N+](=O)[O-])c1 0.4, CSc1ccccc1NC(=O)c1cc(C2CC2)on1 0.7, O=C(/C=C\NCC(=O)c1ccccc1)c1ccccc1 0.5, O=C(NCc1ccccn1)c1cc(-c2ccccc2Cl)on1 0.9, COc1cc(/C=N\NC(=O)CNC(=O)c2cccc([N+](=O)[O-])c2)ccc1O 0.8, COc1ccc(CC(=O)Nc2sc(Cc3ccccc3)c(C)c2C(N)=O)cc1 1, FC(F)(F)c1nnc2ccc(N3CCN(c4ccccc4)CC3)nn12 0.7, CC1CC(C)CN(C(=O)CSc2nnc(CSc3ncccn3)n2C)C1 (configuration not stated) 1.1, Cc1cc2[nH]ncc2cc1NC(=S)NC(=O)c1ccccc1 0, CCCCCCSc1nsc(N)n1 0.5, COc1cccc(-c2cc(C(=O)N/N=C/c3ccc(OC)c(COC(C)=O)c3)c3ccccc3n2)c1 0.5, CC1=NN(C(=O)Cc2ccc(C)cc2)C(O)(c2cccnc2)C1 (configuration not stated) 0.4, ONC(=Nc1ccccc1)c1ccccc1Cl 0.7, Oc1ccccc1CNc1ncc(Br)cc1Br 0.6, Cc1nc(SCC(=O)N2CC(=O)Nc3ccccc32)c2c(C)c(C)sc2n1 0.5, COc1ccc(C(=S)Nc2ccccc2)cc1 0.3, N#Cc1ccc(-c2ccc(F)cc2)nc1Sc1ccccc1 1, OCCNc1nc2ccccc2n1-c1ncnc2sc3c(c12)CCC3 1.1, O=C(Nc1ccc(Br)cc1)c1cccc(NC(=O)C2C3CC4OC(=O)C2C4C3)c1 (configuration not stated) 0.8, Cc1ccc(NC(=O)N2CCC(c3nc4c(nnn4Cc4c(F)cccc4Cl)c(=O)[nH]3)CC2)cc1 0, O=C(NC1CCc2ccccc21)C12CN(Cc3ccccc3)CC1C(c1cccc([N+](=O)[O-])c1)=NO2 (configuration not stated) 0.9, S=C1NC(c2ccccc2)=NCN1c1ccc(Br)cc1 0.5, COC(=O)c1ccc(CSc2nc3cc(Cl)ccc3o2)cc1 1.1, O=C(NCCc1ccccc1)c1ccc(NC2=NC3CS(=O)(=O)CC3S2)cc1 (configuration not stated) 0.9, Cn1nc(-c2ccccc2)c(CSc2cccc(Cl)c2)c1Cl 0.5, CC1(C)COC(c2cccn2Cc2ccccc2Cl)=N1 1, S=c1[nH]nc(-c2ccc(Cl)cc2)n1CC1CCCO1 (configuration not stated) 0.6, Cc1ccc(C2CC2C(=O)NN)cc1 (configuration not stated) 0.5, N=c1c2c(-c3ccccc3)c(-c3ccccc3)oc2ncn1Cc1ccco1 0.8, O=c1[nH]c(CCl)nc2cc(-c3ccc(Cl)cc3)sc12 0.7, CCCSC(=S)NC1CCS(=O)(=O)C1 (configuration not stated) 0.9, CC(Sc1nnc(Cc2ccc([N+](=O)[O-])cc2)o1)C(N)=O (configuration not stated) 0.8, Cc1ccc(NC(=S)NCCN2CCOCC2)cc1 0.8, Cc1cnc(NC(=O)CSc2nnc(C)s2)s1 0.8, Cc1ccc(N2C(=O)C(Cc3ccccc3)NC2=S)cc1 (configuration not stated) 0.6, CC1=C(C)CC(C(=O)NNC(=O)c2ccccc2O)C(C(=O)O)C1 (configuration not stated) 1.1, CCN(CC(=O)Nc1ccccc1OC)C(=O)Cn1cnc2ccccc2c1=O 1, O=c1[nH][nH]c(C(F)(F)F)c1C=NCc1ccccc1Cl 0.1, COC(=O)c1sc2ncccc2c1OCc1ccc(Cl)cc1Cl 1, CCOC(=O)C1Sc2[nH]c(=O)sc2C(c2ccc(Cl)cc2)C1C(=O)OCC (configuration not stated) 0.8, C=CCN(N=Nc1cccc([N+](=O)[O-])c1)c1cccc([N+](=O)[O-])c1 0.8, CC(CC(=O)Nc1cc(C(F)(F)F)ccc1Cl)c1ccccc1 (configuration not stated) 0.4, C(=N/N1CCN(c2ccccc2)CC1)/c1cccs1 0.5, CC1(C)CC(=O)C(C=NCCN2CCN(C(=S)Nc3cccc(Cl)c3)CC2)=C(O)C1 0.4, O=C(C1=C(O)C(=O)N(Cc2ccccc2)C1c1ccco1)c1ccco1 (configuration not stated) 1.2, Nc1nc(C23CC4CC(CC(C4)C2)C3)cs1 0.6, CC(C)N(c1ccccc1)c1ncnc(NCCC(=O)O)c1[N+](=O)[O-] 0.4, CC1=C(C(N)=O)C(c2sccc2C)n2nnnc2N1 (configuration not stated) 0.9
